From PubChem BioAssay (NCATS) come the findings set out here.

Test [1] concerns the target Calcium and integrin-binding protein 1 (Homo sapiens) (UniProt Q99828). As to the kind of experiment: Primary qHTS for Identification of Calcium Integrin Binding Protein 1 (CIB1) Competitor (AID 1508620).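 Note: GST tagged CIB1 binding a fluorescein labelled alphaIIb integrin peptide tracer; top concentration of the series differs between compounds.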 The essentials:
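CIB1-GST (1 uM final) and compound incubated 15 min at room temperature before adding FITC-alphaIIb peptide tracer (100 nM final). Competition for binding read by fluorescence polarization (ex 480, em 540) after another 15 min at room temperature.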

A short description of test [2]: Primary qHTS for inhibitors of nuclear receptor binding SET domain protein 2 (NSD2) in an isogenic RCH-ACV NSD2 p.E1099K mutant (9B) (AID 1645876). Note: nearly all actives have a fitted effect of over 70% in size. Note: potency is the fitted concentration of half-maximal effect.

The structures appear in SMILES notation. Results filed as inconclusive are left out. Values without a mark were called inactive. Active and inactive are the calls of the source. Calls come from the whole dose curve; as a rule, active = well fitted inhibition curve with a large enough effect; inconclusive = small, poorly fitted or top-dose-only effect; inactive = flat fitted curve, though single readings scatter.
% is set by controls: 0 for no effect and ±100 for the full control effect.

Sequence of Calcium and integrin-binding protein 1 (Homo sapiens) (Q99828 whole entry, looked up): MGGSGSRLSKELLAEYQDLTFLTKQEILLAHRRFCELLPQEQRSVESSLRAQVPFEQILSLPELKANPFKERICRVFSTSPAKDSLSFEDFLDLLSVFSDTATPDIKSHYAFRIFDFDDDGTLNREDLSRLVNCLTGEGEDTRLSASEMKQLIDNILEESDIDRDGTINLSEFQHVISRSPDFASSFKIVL

For the compound `COc1cc2c(cc1OC)[C@@H]1[C@H](O)[C@@H](OC)C=C3CCN(C2)[C@H]31`, the Potency result in test [1] was “inactive”. In addition, the Potency in test [2] was 4.5 µM (active).

`C/C=C1\[C@H](OC2OC(COC3OC(CO)C(O)C(O)C3O)C(O)C(O)C2O)OC=C(C(=O)OC)[C@H]1CC(=O)OCCc1ccc(O)cc1` (some centres undefined): the Potency result in test [1] and in test [2] was “inactive” in each case.

In the case of `C[C@@H]1C(=O)O[C@H]2[C@@H](O)C34[C@H]5C[C@@H](C(C)(C)C)C36[C@@H](OC(=O)[C@@H]6O)O[C@@]4(C(=O)O5)[C@@]12O` (some centres undefined), the Potency result in test [1] and in test [2] was “inactive” each time.

For `CC(=O)C12OC(C)(C)OC1CC1C3CCC4=CC(=O)C=CC4(C)C3(F)C(O)CC12C` (centres undefined), the Potency result in test [1] and in test [2] was “inactive” in each case.

Regarding `COc1c2cc(c(O)c1OC)-c1cc(ccc1O)CCC(O)CCCC2` (centres undefined), the Potency result in test [1] and in test [2] was “inactive” in each case.

`C[C@@H]1CC[C@]2(C(=O)OC3OC(CO)C(O)C(O)C3O)CC[C@]3(C)C(=CCC4[C@@]5(C)CC[C@H](O)[C@](C)(C(=O)O)C5CC[C@]43C)C2[C@]1(C)O` (some centres undefined): the Potency entry in test [1] and in test [2] was “inactive” in each case.

With `C[C@@H]1O[C@@H](O[C@H]2[C@H](OC(=O)[C@]34CCC(C)(C)C[C@H]3C3=CCC5[C@@]6(C)CC[C@H](O[C@@H]7O[C@H](C(=O)O)[C@@H](O)[C@H](O)[C@H]7O[C@@H]7O[C@H](CO)[C@H](O)[C@H](O)[C@H]7O)[C@@](C)(C=O)C6CC[C@@]5(C)[C@]3(C)C[C@H]4O)O[C@H](C)[C@H](O[C@@H]3O[C@H](C)[C@H](O)[C@H](O)[C@H]3O)[C@@H]2O)[C@H](O)[C@H](O)[C@H]1O[C@@H]1OC[C@@H](O)[C@H](O[C@@H]2O[C@H](CO)[C@@H](O)[C@H](O)[C@H]2O)[C@H]1O` (some centres undefined), in test [1], the activity change, negative = inhibition is -0.579% [at 12.4 µM]. In test [2], the activity change, negative = viability loss is -94% [at 4.96 µM].

In the case of `c1ccc(-c2csc(N3CCOCC3)n2)cc1`, the Potency result in test [1] and in test [2] was “inactive” each time.

Consider `COc1cc(O)cc(/C=C/c2ccc(O[C@@H]3O[C@H](CO)[C@@H](O)[C@H](O)[C@H]3O)cc2)c1`, for which the Potency entry in test [1] is “inactive”. In addition, the Potency in test [2] is 8.93 µM (active).

`CC12CCC(OC3OC(CO)C(O)C(OC4OC(CO)C(O)C(O)C4O)C3O)CC1CCC1C2CCC2(C)/C(=C3/COC(=O)C3)CCC12O` (centres undefined): the Potency result in test [1] and in test [2] was “inactive” each time.

In the case of `Nc1ncnc2c([C@@H]3N[C@H](CO)[C@@H](O)[C@H]3O)c[nH]c12`, the Potency entry in test [1] and in test [2] was “inactive” in each case.

With `CC1(C(=O)O)CCCC2(C)C3=CCC4CC3(CCC12)CC4CO` (centres undefined), the Potency result in test [1] and in test [2] was “inactive” throughout.

As to `CC(=O)CC1CCC(C(C)C(=O)OCC(O)CO)O1` (centres undefined), the Potency result in test [1] and in test [2] was “inactive” throughout.

For `C=C(C(=O)O)C1CC2=C(C)CCCC2(C)C[C@@H]1O` (some centres undefined), the Potency result in test [1] and in test [2] was “inactive” in each case.

As to `C[C@@H]1O[C@@H](O[C@H]2[C@H](O)[C@@H](O[C@@H]3O[C@H](CO)[C@@H](O)[C@H](O[C@@H]4O[C@H](CO)[C@@H](O)[C@H](O)[C@H]4O)[C@H]3O)[C@H](O[C@H]3CC[C@@]4(C)C(=CC[C@@H]5C4CC[C@@]4(C)C5C[C@@H]5OC6(CC[C@@](C)(CO[C@@H]7O[C@H](CO)[C@@H](O)[C@H](O)[C@H]7O)O6)[C@@H](C)[C@@H]54)C3)O[C@@H]2CO)[C@H](O)[C@H](O)[C@H]1O` (some centres undefined), in test [1], the activity change, negative = inhibition was -1.49% [at 12.4 µM]. Besides, in test [2], the activity change, negative = viability loss is -19.9% [at 9.23 µM].

In the case of `C=C1[C@H](OC(C)=O)[C@H]2[C@@H](OC(C)=O)[C@](C)(OC(C)=O)C[C@]2(OC(C)=O)C(=O)[C@H](C)/C=C/C(C)(C)C(=O)[C@H](OC(=O)C(C)CC)[C@H]1OC(C)=O` (some centres undefined), the Potency result in test [1] and in test [2] was “inactive” each time.

As to `C=CC(C)(C)c1[nH]c2cc3c(cc2c1CC1NC(=O)C2CCCN2C1=O)C=CC(C)(C)O3` (centres undefined), the Potency entry in test [1] and in test [2] was “inactive” each time.

With `CC1(C)CC2C(C1)C(C)(O)C13CC1(COC3=O)C2O` (centres undefined), the Potency result in test [1] and in test [2] was “inactive” throughout.

Take `CC(C)C1=CC2C(CC[C@]2(C)O)[C@](C)(O)CC1` (some centres undefined): the Potency result in test [1] and in test [2] was “inactive” in each case.

With `C=C[C@@]12COC(=O)C(=C)C1[C@@H](O)[C@H](C(=C)C(=O)OC)[C@@H](OC(=O)C(=C)CO)C2` (some centres undefined), the Potency result in test [1] was “inactive”. Moreover, in test [2], the Potency is 8.93 µM (active).

Regarding `C[C@H]1CC[C@@]2(OC1)O[C@H]1CC3C4CC[C@H]5C[C@@H](O)[C@H](O)C[C@]5(C)C4=CC(=O)[C@]3(C)[C@H]1[C@@H]2C` (some centres undefined), the Potency entry in test [1] and in test [2] was “inactive” throughout.

Regarding `C[C@@H]1O[C@@H](O[C@H]2[C@H](O)[C@@H](O[C@@H]3O[C@H](CO)[C@@H](O)[C@H](O[C@@H]4O[C@H](CO)[C@@H](O)[C@H](O)[C@H]4O)[C@H]3O)[C@H](O[C@H]3CC[C@@]4(C)C(=CC[C@@H]5C4CC[C@@]4(C)C5C[C@@H]5OC6(CC[C@@](C)(CO[C@@H]7O[C@H](CO)[C@@H](O)[C@H](O)[C@H]7O)O6)[C@@H](C)[C@@H]54)C3)O[C@@H]2CO)[C@H](O)[C@H](O)[C@H]1OC1OC(CO)C(O)C(O)C1O` (some centres undefined), in test [1], the activity change, negative = inhibition was -2.87% [at 12.4 µM]. For the same compound, in test [2], the outcome was “inactive [at 9.23 µM]”.
